ATXN viability: Viability Counterscreen for Primary qHTS for Inhibitors of ATXN expression; S2 cells (HEK-293 line with an ATXN2-luciferase reporter) viability, CellTiter-Fluor protease fluorescence, 24 h; Potency, µM (doses to about 56.7 µM), actives largely listed as cytotoxic; 400,000 compounds, 0.49% hits; AID 651635, 2014; also: nearly all actives have a fitted effect of over 40% in size
TGFb SMAD3 inh: qHTS for Inhibitors of TGF-b; 410,000 compounds, 1.2% hits; HepG2 CAGA-GFP TGF-b/SMAD3 reporter, GFP fluorescence, 18 h; TGF-beta stimulated, 500 pg/mL final; Potency, µM (highest dose often 46.1 µM), for the others: top-dose activity, negative = inhibition, hits mostly inhibitors; AID 588855, 2011; also: % is scaled to controls: 0 for no effect and ±100 for the full control effect; nearly all actives have a fitted effect of over 65% in size
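Cell-based qHTS in HEPG2 carrying a CAGA-GFP Smad reporter; compounds added before 500 pg/mL final TGF-beta, 18 h incubation at 37 degrees C, GFP fluorescence quantified per cell by imaging cytometry.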
TDP1 cell noCPT: qHTS for Inhibitors of human tyrosyl-DNA phosphodiesterase 1 (TDP1): qHTS in cells in absence of CPT. DT40 Tdp1-/- hTDP1 cells, no CPT, ATP luminescence, 48 h. Potency, µM (titrated, usually from 46.2 µM), inactives show at the highest dose activity change, negative = growth inhibition, most hits filed as inhibitors. 420,000 compounds, 15% hits; also: % is scaled to controls: 0 for no effect and ±100 for the full control effect; nearly all actives have a fitted effect of over 55% in size
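Camptothecin absent (DMSO only). Human TDP1-complemented DT40 knockout cells, 400 cells/well, 37 °C for minimum 48 hr; ATP measured via CellTiter-Glo, 30 min dark incubation, luminescence.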
HepG2 viability: qHTS for Inhibitors of TGF-b: Cytotox Counterscreen. HepG2 CAGA-GFP viability, ATP luminescence, 18 h. Potency, µM (top dose mostly 46.1 µM), without a hit: at the top dose activity change, negative = cytotoxicity, most hits filed as cytotoxic. 410,000 compounds, 0.76% hits
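CellTiter-Glo luminescence gave cytotoxicity after 18 hours at 37 degrees C. The cells were HepG2 CAGA-GFP in 1% FBS DMEM, stimulated with 500 pg/mL TGF-beta after compound addition. %Activity was normalised to no-cell wells (complete cell-killing) and DMSO (no toxicity), and curves were fitted and classified.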
ATXN2 expr inh: Primary qHTS for Inhibitors of ATXN expression. HEK-293 ATXN2-luciferase reporter, luminescence, 24 h. Potency, µM (series often up to 57 µM), for inactives: at the highest dose activity change, negative = inhibition, usual class: inhibitors. 360,000 compounds, 0.72% hits. AID 1745845, 2022; also: % is scaled to controls: 0 for no effect and ±100 for the full control effect; nearly all actives have a fitted effect of over 55% in size
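ATXN2-luciferase reporter cells (luciferase flanked by upstream and downstream ATXN2 gene portions) were treated 24 h at 37 °C with compounds at up to 57 uM. SteadyGlo luminescence gave expression; GF-AFC fluorescence gave viability.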
DT40 TDP1 CPT: qHTS for Inhibitors of human tyrosyl-DNA phosphodiesterase 1 (TDP1): qHTS in cells in presence of CPT; Potency, µM (doses to about 46.2 µM), for inactives: top-dose activity change, negative = growth inhibition, actives largely listed as inhibitors; 420,000 compounds, 12% hits; AID 686979, 2013; chicken DT40 Tdp1-/-;hTDP1 cells + 20 nM CPT, ATP luminescence, 48 h; also: % is scaled to controls: 0 for no effect and ±100 for the full control effect; nearly all actives have a fitted effect of over 55% in size
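Cell growth measured by CellTiter-Glo luminescence after a minimum 48 h, 37 C compound exposure with 20 nM CPT in Tdp1-knockout DT40 cells stably expressing hTDP1, seeded 400/well; qHTS titration format.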
* marks the source's active call; other numbers are inactive results; i = inactive; ? = inconclusive; · = not tested or not shown; [ ] = remark or other dose. Only some compounds are listed: those with a hit (about 17% of all), similar ones and a draw of the others. Calls follow the shape of the dose curve; as a rule, active = well fitted curve in the direction sought with a large enough effect; inconclusive = small, poorly fitted or top-dose-only effect, or another doubt; inactive = no such curve, though single readings can be large; an effect the other way counts as inactive or inconclusive. Potency is read from the fitted curve at half-maximal effect.

SMILES	ATXN viability	TGFb SMAD3 inh	TDP1 cell noCPT	HepG2 viability	ATXN2 expr inh	DT40 TDP1 CPT
COc1cc(/C=N/N=C2/SCC(=O)N2c2ccc(O)cc2)ccc1O	i	4%	21µM*	-13%	?	9.2µM*
CCOc1c2ccc(C(=O)NCCCCc3ccccc3)cc2nn1CC	i	-2%	1%	-37%	-6%	-18%
Cc1cc(C)n(-c2ccc(S(N)(=O)=O)cc2[N+](=O)[O-])n1	i	0%	1%	-4%	3%	-4%
O=C(Nc1cc2c(oc1=O)CCCC2=O)c1ccc(Cl)cc1	i	-22%	10%	-19%	-1%	-20%
Cc1ccc(NC(=O)Cn2nnc(-c3ccccc3NC(=O)c3cccs3)n2)cc1	?	-6%	0.82µM*	-5%	-30%	0.65µM*
O=C(NC(=S)N1CCN(Cc2ccc3c(c2)OCO3)CC1)c1cccc(Br)c1	i	?	15µM*	-27%	?	16µM*
COc1ccc(CCC(=O)NO)cc1	·	27%	16µM*	4%	·	11µM*
C/C(=N\NC(=O)c1nn(C)cc1Br)c1cccc(NC(=O)c2ccncc2)c1	i	-3%	?	-5%	22%	-3%
CCC(=O)Nc1nc2ccccc2n1Cc1ccc(C)cc1	?	0%	10µM*	-45%	?	12µM*
O=S(=O)(Nc1cccc2ccccc12)c1ccccc1	i	8%	-19%	-2%	8%	-27%
CCOc1ccc(/C=N/NC(=O)c2c(C)n(C)c3ccc(OC)cc23)cc1	i	?	5.8µM*	27%	-11%	5.2µM*
Cc1csc(NC(=O)CSc2nc3[nH]c(=O)cc(O)c3s2)n1	?	?	15µM*	24%	-30%	21µM*
O=C(CSc1ncnc2nc[nH]c12)c1ccc2ccccc2c1	i	-3%	12µM*	-32%	15%	?
CCCCOc1ccc(C2OC34CCCCC3C(C#N)(C#N)C2(C#N)C(=N)O4)cc1 (stereo not given)	?	50%	-3%	7%	3%	-7%
CCO[C@H]1[C@H](NC(=O)c2cccnc2)c2ccccc2C12CCN(C(=O)c1cc(C)n(C)n1)CC2	i	·	-10%	·	·	-8%[9.04 µM]
CCCCCCCCC(=O)NC(NC(=S)N1CCOCC1)C(Cl)(Cl)Cl (stereo not given)	i	?	15µM*	-73%	-19%	?
CCOc1ccccc1CN1CCNC(=O)C1CC(=O)NCc1nc(C)cs1 (stereo not given)	?	12%	-8%	9%	-8%	-15%
NC(=S)NNc1cccc2cccnc12	?	?	12µM*	-34%	?	6.5µM*
CC(C)(C)CC(C)(C)c1ccc(O)c(CN2CCN(CCC#N)CC2)c1	i	0%	23µM*	-51%	-1%	?
CCCCN(CCCNC(=O)CN1C(=O)COc2ccc(S(=O)(=O)N3CCC(C)CC3)cc21)Cc1ccccc1	?	?	?	-1%	·	?
Cc1cc(=O)[nH]c(N/N=C/c2ccccc2Cl)n1	i	-23%	?	-17%	·	-21%
O=C(Cn1ncc(N2CCCC2)c(Cl)c1=O)c1ccc(Cl)cc1	?	-8%	18%	-6%	23%[11.3 µM]	4%
C[C@@H](O[C@H]1OCCN(Cc2n[nH]c(=O)[nH]2)[C@@H]1c1ccc(F)cc1)c1cc(C(F)(F)F)cc(C(F)(F)F)c1	32µM*	·	·	·	?	·
Cc1cc(Cl)ccc1OCCSc1nnc(-c2cccs2)o1	i	?	?	1%	-8%	-1%
COc1cc(NC(=O)c2cc3c(s2)-c2ccccc2OC3)cc(OC)c1OC	?	?	8.2µM*	-55%	?	16µM*
SMILES	ATXN viability	TGFb SMAD3 inh	TDP1 cell noCPT	HepG2 viability	ATXN2 expr inh	DT40 TDP1 CPT
CC(C)C1=NOC(C(=O)N2CCC(N3CCC(C(=O)N4CCOCC4)CC3)CC2)C1 (stereo not given)	i	11%	-6%	3%	0%	13%
CC(C)Oc1ccc(C(=O)Nc2ccc(-c3nc4ccccc4s3)cc2)cc1	i	-37%	?	4%	11%	10µM*
CC[C@H](C)Cc1cn([C@@H](CCCCNC(=O)OC(C)(C)C)C(=O)NCCCCCCCCCCC(=O)N2CCN(C(=O)OC(C)(C)C)CC2)nn1	?	?	16µM*	-21%	?	?
CCc1ccc(NC(=O)C2CCCN2S(=O)(=O)c2cccc3nsnc23)cc1 (stereo not given)	i	?	?	-21%	-15%	?
O=C(OC(c1ccc(NS(=O)(=O)c2ccccc2)cc1)(C(F)(F)F)C(F)(F)F)c1ccccc1	?	?	?	-69%	?	?
COc1ccc(CN(C(=O)c2cccs2)c2ccccc2)cc1	i	-5%	?	-21%	-30%	-12%
CCCCC(=O)Nc1nnc(CCc2ccccc2)s1	i	3%	-28%	-14%	·	-5%
CCN(CC)S(=O)(=O)c1ccc(/C=C/C(=O)Nc2cccc(F)c2)cc1	?	-9%	21µM*	-12%	-10%	21µM*
Cc1cccc(N2C(=O)CC(Sc3nc(C)c4c(n3)CCCC4)C2=O)c1 (stereo not given)	i	1%	-14%	1%	-3%	?
CNS(=O)(=O)c1cc(-c2nnc(Nc3cc(C)ccc3C)c3ccccc23)ccc1C	i	?	21µM*	-25%	?	21µM*
